High-throughput results deposited in PubChem by National Center for Advancing Translational Sciences (NCATS).
DT40 TDP1 no CPT: qHTS for Inhibitors of human tyrosyl-DNA phosphodiesterase 1 (TDP1): qHTS in cells in absence of CPT; DT40 Tdp1-/- hTDP1 cells, no CPT, ATP luminescence, 48 h; Potency, µM (highest dose often 46.2 µM), hits mostly inhibitors; 15% of 420,000 active; AID 686978, 2013; also: nearly all actives have a fitted effect of over 55% in size
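Luminescent ATP content (CellTiter-Glo) served as the growth readout. Knockout chicken DT40 cells expressing human TDP1 were exposed to compounds without camptothecin for a minimum 48 hr at 37 °C.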
TDP1 cell CPT: growth inhibition of DT40 Tdp1-/-;hTDP1 cells with camptothecin (screen for TDP1 inhibitors) | chicken DT40 Tdp1-/-;hTDP1 cells + 20 nM CPT, ATP luminescence, 48 h | Potency, µM (series often up to 46.2 µM), hits mostly inhibitors | 12% of 420,000 active; also: nearly all actives have a fitted effect of over 55% in size
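Cell growth measured by CellTiter-Glo luminescence after a minimum 48 h, 37 C compound exposure with 20 nM CPT in Tdp1-knockout DT40 cells stably expressing hTDP1, seeded 400/well; qHTS titration format.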
IL1B secr inh: blocks inflammasome-driven IL-1 beta release. THP-1 LPS/ATP IL-1B secretion, AlphaLISA, 16 h; active compounds read low. activity change, % at 57.5 µM. 4.7% of 360,000 active. AID 743279; in the data active = activity change below about -50%; inconclusive = mostly about -30% to -49%
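THP-1 cells pretreated 1 hr with compounds (up to 57.5 uM final), then stimulated with LPS (250 ng/mL final) plus ATP (1.25 mM final); secreted IL-1B measured by AlphaLISA after 16 hr, decreased signal indicating inhibition.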
HT1080 IDH1KD tx: toxicity to HT-1080 IDH1 knockdown cells (counter line); HT-1080 IDH1 knockdown viability, ATP luminescence, 48 h; Potency, µM (doses to about 46.1 µM), most hits filed as cytotoxic; 2% of 360,000 active
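HT-1080-IDH1KD cells (IDH1 knocked down), 750/well in RPMI with 5% FBS, treated with compound 48 h at 37 degrees C. Viability by CellTiter-Glo luminescence, normalised to DMSO and no-cell wells; concentration-response curves classed.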
HT1080NT lethal: kills 2HG-producing HT-1080-NT fibrosarcoma cells. HT-1080-NT fibrosarcoma viability, CellTiter-Glo ATP luminescence, 48 h. AID 686970. 1.6% of 360,000 active. Potency, µM (top dose mostly 46.1 µM), usual class: cytotoxic;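 also: NT is the 2HG producing partner of a matched IDH1 knockdown line; nearly all actives have a fitted effect of over 55% in size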
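HT-1080-NT; 750 cells/well; 5% FBS RPMI; 48 h compound, 37 degrees C; CellTiter-Glo luminescence; curve fitting and curve-class assignment.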
Hits are given with their value; [ ] = another dose, or the depositor's remark. A selection: hits, their analogues and other compounds. The true share with any hit is near 19%. Unless noted, calls follow the shape of the dose curve; as a rule, active = well fitted curve in the direction sought with a large enough effect; inconclusive = small, poorly fitted or top-dose-only effect, or another doubt; inactive = no such curve, though single readings can be large; an effect the other way counts as inactive or inconclusive.

Screening Cn1cc(C(=O)C(=O)N[C@H]2CN3CCC2CC3)c2ccccc21 returned DT40 TDP1 no CPT inconclusive and TDP1 cell CPT inactive.
`CN(C)[C@H](Cc1ccccc1)c1ccccc1` gave DT40 TDP1 no CPT inactive and TDP1 cell CPT inactive.
`CC1=CC(=C2C(=O)NC(=S)NC2=O)C=C(C(F)(F)F)N1Cc1ccccc1` gave DT40 TDP1 no CPT 1.6µM, TDP1 cell CPT 1.6µM, IL1B secr inh inactive, HT1080 IDH1KD tx 1.6µM and HT1080NT lethal 1.8µM.
For CCC[C@H](N[C@@H](CCC)[C@H](O)c1ccccc1)[C@H](O)c1ccccc1 the results were DT40 TDP1 no CPT 23µM, TDP1 cell CPT 26µM, IL1B secr inh -58, HT1080 IDH1KD tx inactive and HT1080NT lethal inactive.
Screening COC(=O)[C@]12OC[C@]34C([C@@H](O)[C@@H]1O)[C@]1(C)CC(=O)C(O)=C(C)[C@@H]1C[C@H]3OC(=O)[C@H](O)[C@@H]24 (some centres undefined) returned DT40 TDP1 no CPT 1.5µM, TDP1 cell CPT 2.9µM, IL1B secr inh inactive, HT1080 IDH1KD tx inconclusive and HT1080NT lethal inconclusive.
Screening CN(C)C/C=C(\c1ccc(Br)cc1)c1cccnc1 returned DT40 TDP1 no CPT inconclusive, TDP1 cell CPT inactive, IL1B secr inh inactive, HT1080 IDH1KD tx inconclusive and HT1080NT lethal inconclusive.
C[n+]1c(-c2ccccc2)cc(-c2ccc(Cl)cc2)cc1-c1ccccc1 was read as DT40 TDP1 no CPT 2.1µM, TDP1 cell CPT 3.7µM, IL1B secr inh -83, HT1080 IDH1KD tx inconclusive and HT1080NT lethal inconclusive.
For CCCN(CCC)c1c([N+](=O)[O-])cc(S(N)(=O)=O)cc1[N+](=O)[O-] the results were DT40 TDP1 no CPT 31µM and TDP1 cell CPT inconclusive.
`CCCCCN1C(=O)c2cc(OC)ccc2[C@@]2(C(=O)OCC)Cc3cc(Cl)ccc3[C@@H]12` gave DT40 TDP1 no CPT 2.9µM, TDP1 cell CPT 3.3µM, HT1080 IDH1KD tx 4.1µM and HT1080NT lethal 2.9µM.
CN(C(=O)Cc1ccc(Cl)c(Cl)c1)[C@@H](CN1CCCC1)c1cccc(OCC(=O)O)c1 was read as DT40 TDP1 no CPT inactive and TDP1 cell CPT inactive.
Screening C=CCOC(=O)N1Cc2ccccc2-n2nncc2C1 returned DT40 TDP1 no CPT inactive, TDP1 cell CPT inactive, IL1B secr inh inactive, HT1080 IDH1KD tx inactive and HT1080NT lethal inactive.
Cn1c(O)c(C=NCCCNC2CCCCC2)c(=O)n(C)c1=O was read as DT40 TDP1 no CPT inactive, TDP1 cell CPT inactive, IL1B secr inh inactive, HT1080 IDH1KD tx inactive and HT1080NT lethal inactive.
For Cc1ccc([C@H]2C[C@H](n3cc(C4CC4)nn3)[C@@H](O)CN2Cc2cccs2)cc1 the results were DT40 TDP1 no CPT inconclusive, TDP1 cell CPT inactive, IL1B secr inh inactive, HT1080 IDH1KD tx inactive and HT1080NT lethal inactive.
Screening C=CC[C@@H](CC(=O)N(CCO)Cc1ccccc1)C(=O)NC[C@H](OC(=O)[C@@H](CC=C)CC(=O)OC(C)(C)C)c1ccccc1 returned DT40 TDP1 no CPT inactive, TDP1 cell CPT 21µM, IL1B secr inh inconclusive, HT1080 IDH1KD tx inactive and HT1080NT lethal inactive.
COc1ccc(OCCn2c(NC(=O)c3ccc(OC)cc3)nc3ccccc32)cc1 was read as DT40 TDP1 no CPT 16µM and TDP1 cell CPT 18µM.
For Cc1cc(OC(=O)CCNC(=O)OC(C)(C)C)c2c3c(c(=O)oc2c1)CCC3 the results were DT40 TDP1 no CPT 21µM, TDP1 cell CPT inconclusive, IL1B secr inh inactive, HT1080 IDH1KD tx inactive and HT1080NT lethal inactive.
`O=C1NCCOC(=O)[C@H](Cc2ccc(F)cc2)CC/C=C/C[C@H]1CC(=O)N(CCO)Cc1ccccc1` gave DT40 TDP1 no CPT inconclusive, TDP1 cell CPT inconclusive, IL1B secr inh inactive, HT1080 IDH1KD tx inactive and HT1080NT lethal inactive.
CCCCCCn1c(=O)c(C(=O)Nc2ncccc2O)c(O)c2ccccc21 was read as DT40 TDP1 no CPT 5.2µM, TDP1 cell CPT 5.2µM, IL1B secr inh inactive, HT1080 IDH1KD tx inactive and HT1080NT lethal inactive.
Screening CC(C)c1ccc(Oc2cccc3c2S(=O)(=O)N(C2CCCC2)CC(COCc2ccccc2)O3)cc1 (centres undefined) returned DT40 TDP1 no CPT 9.2µM, TDP1 cell CPT 10µM, IL1B secr inh inactive, HT1080 IDH1KD tx inactive and HT1080NT lethal inactive.
`Cc1ccc2c(c1)C1CN(C)CCC1N2C(=O)/C(C#N)=C/c1ccc2c(c1)OCO2` (centres undefined) gave DT40 TDP1 no CPT inconclusive, TDP1 cell CPT inactive, IL1B secr inh inactive, HT1080 IDH1KD tx inactive and HT1080NT lethal inactive.
`COP(=O)(C#Cc1ccccc1)C(O)c1ccc(Br)cc1` (centres undefined) gave DT40 TDP1 no CPT inactive, TDP1 cell CPT inactive, IL1B secr inh inactive, HT1080 IDH1KD tx inactive and HT1080NT lethal inactive.
O/N=C1/C(=C\c2ccccc2)N2CCC1CC2 was read as DT40 TDP1 no CPT inactive, TDP1 cell CPT inconclusive, IL1B secr inh inactive, HT1080 IDH1KD tx inactive and HT1080NT lethal inactive.
For CCCCn1c(=O)c(C(=O)Nc2ccc(C)cn2)c(O)c2ccccc21 the results were DT40 TDP1 no CPT 9.2µM, TDP1 cell CPT 13µM, IL1B secr inh inactive, HT1080 IDH1KD tx inactive and HT1080NT lethal inactive.
CCCCNC(=S)N(CCN(CC)CC)Cc1cc2cc3c(cc2[nH]c1=O)OCO3 was read as DT40 TDP1 no CPT 15µM, TDP1 cell CPT inconclusive, IL1B secr inh inconclusive, HT1080 IDH1KD tx inactive and HT1080NT lethal inactive.
Screening CN(C)c1ccc(N=O)cc1 returned DT40 TDP1 no CPT 5µM and TDP1 cell CPT 0.56µM.
Screening Cc1ccc(-c2nn(C)c(=O)c3ccccc23)cc1CNC(=O)/C=C/c1ccccc1 returned DT40 TDP1 no CPT inconclusive, TDP1 cell CPT inactive, IL1B secr inh inactive, HT1080 IDH1KD tx inactive and HT1080NT lethal inactive.
`O=c1[nH]c(=O)n(Cc2ccccc2)c(O)c1C=Nc1ccc(CN2CCOCC2)cc1` gave DT40 TDP1 no CPT inactive, TDP1 cell CPT inactive, IL1B secr inh inactive, HT1080 IDH1KD tx inactive and HT1080NT lethal inactive.
For ClC1=C(Cl)C(Cl)=C(Cl)C1=C/C=C/c1ccccc1 the results were DT40 TDP1 no CPT 3.3µM, TDP1 cell CPT 5.2µM, IL1B secr inh inactive, HT1080 IDH1KD tx inactive and HT1080NT lethal inactive.
`COc1cc2c(cc1O)C[C@H]1c3c(cc(O)c(OC)c3-2)CCN1C` gave DT40 TDP1 no CPT inactive, TDP1 cell CPT inactive, IL1B secr inh inactive, HT1080 IDH1KD tx inactive and HT1080NT lethal inactive.
